“And” between values parts separate entries of the source, which are not always exact repeats. Identical values can stand only once. Screen size: about 5,500 compounds; about 2,000 (36%) were called active. Inconclusive results (about 18%) are left out. Rule as the data show it: active = normalized growth mostly below about 0.91 (no sharp cut-off); inconclusive = no clear call, values can overlap the other calls; inactive = mostly above about 0.92. Some of the results follow.
Test: chemical genetic growth profiling, strain panel (AID 1159580);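 also: tested at 20 µM; growth read once vehicle control cultures reached saturation at 30 °C; 1 = growth at the plate median or of vehicle wells; lower values mean less growth of the strain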
Conditions: growth OD

Measured: normalized growth

CCCn1c(=O)c2[nH]c(C3CCCC3)nc2n(CCC)c1=O
inactive: S. cerevisiae deletion strains, locus YJR043C, strain POL32, hits give low values 0.989 | S. cerevisiae deletion strains, locus YJR075W, strain HOC1, hits give low values 0.968 and 0.985 | S. cerevisiae deletion strains, locus YKL009W, strain mrt4, hits give low values 0.966 | S. cerevisiae deletion strains, locus YKL068W, hits give low values 0.965 | S. cerevisiae deletion strains, locus YKL085W, strain MDH1 (second series), hits give low values 0.994 | S. cerevisiae deletion strains, locus YKL085W, strain MDH1, hits give low values 0.994 | S. cerevisiae deletion strains, locus YKL160W, strain elf1, hits give low values 0.996 | S. cerevisiae deletion strains, locus YKL190W, strain CNB1, hits give low values 0.981 | S. cerevisiae deletion strains, locus YKR001C, strain vps1, hits give low values 0.964 | S. cerevisiae deletion strains, locus YKR026C, strain gcn3, hits give low values 0.998 | S. cerevisiae deletion strains, locus YKR091W, strain srl3, hits give low values 0.982 | S. cerevisiae deletion strains, locus YLL001W, strain dnm1, hits give low values 0.986 | S. cerevisiae deletion strains, locus YLL026W, hits give low values 0.974 | S. cerevisiae deletion strains, locus YLL041C, strain sdh2, hits give low values 0.979 | S. cerevisiae deletion strains, locus YLR027C, strain aat2, hits give low values 0.987 | S. cerevisiae deletion strains, locus YLR039C, strain RIC1, hits give low values 0.881 | S. cerevisiae deletion strains, locus YLR058C, strain SHM2, hits give low values 0.982 | S. cerevisiae deletion strains, locus YLR102C, strain apc9, hits give low values 0.957 | S. cerevisiae deletion strains, locus YLR221C, strain rsa3, hits give low values 1 | S. cerevisiae deletion strains, locus YLR258W, strain gsy2, hits give low values 0.963 | S. cerevisiae deletion strains, locus YLR262C, strain YPT6 (second series), hits give low values 0.965 | S. cerevisiae deletion strains, locus YLR262C, strain YPT6, hits give low values 0.854 | S. cerevisiae deletion strains, locus YLR268W, strain sec22, hits give low values 0.957 | S. cerevisiae deletion strains, locus YLR320W, strain mms22, hits give low values 0.974 | S. cerevisiae deletion strains, locus YLR330W, strain CHS5, hits give low values 0.98 | S. cerevisiae deletion strains, locus YLR342W, strain FKS1 (second series), hits give low values 0.979 | S. cerevisiae deletion strains, locus YLR342W, strain FKS1, hits give low values 0.987 | S. cerevisiae deletion strains, locus YLR357W, strain rsc2, hits give low values 0.986 | S. cerevisiae deletion strains, locus YLR370C, strain arc18, hits give low values 0.986 | S. cerevisiae deletion strains, locus YLR371W, strain rom2, hits give low values 0.951 | S. cerevisiae deletion strains, locus YLR384C, strain iki3, hits give low values 0.995 | S. cerevisiae deletion strains, locus YLR418C, strain cdc73, hits give low values 1.01 | S. cerevisiae deletion strains, locus YML016C, strain PPZ1, hits give low values 0.992 | S. cerevisiae deletion strains, locus YML032C, strain rad52, hits give low values 0.959 | S. cerevisiae deletion strains, locus YML120C, strain ndi1, hits give low values 0.997 | S. cerevisiae deletion strains, locus YML124C, strain tub3, hits give low values 0.972 | S. cerevisiae deletion strains, locus YMR058W, strain fet3, hits give low values 1 | S. cerevisiae deletion strains, locus YMR078C, strain ctf18, hits give low values 0.972 | S. cerevisiae deletion strains, locus YMR125W, strain sto1, hits give low values 0.994 | S. cerevisiae deletion strains, locus YMR129W, hits give low values 0.968 | S. cerevisiae deletion strains, locus YMR205C, strain PFK2, hits give low values 0.967 | S. cerevisiae deletion strains, locus YMR223W, strain ubp8, hits give low values 0.97 | S. cerevisiae deletion strains, locus YMR231W, strain pep5, hits give low values 0.994 | S. cerevisiae deletion strains, locus YMR263W, strain SAP30, hits give low values 0.993 | S. cerevisiae deletion strains, locus YMR307W, strain GAS1, hits give low values 0.947 | S. cerevisiae deletion strains, locus YNL067W, strain RPL9B, hits give low values 0.986 | S. cerevisiae deletion strains, locus YNL071W, strain lat1, hits give low values 0.997 | S. cerevisiae deletion strains, locus YNL128W, strain TEP1, hits give low values 1 | S. cerevisiae deletion strains, locus YNL153C, strain GIM3, hits give low values 0.998 and 0.965 | S. cerevisiae deletion strains, locus YNL175C, strain NOP13, hits give low values 0.977 | S. cerevisiae deletion strains, locus YNL197C, strain WHI3, hits give low values 0.976 | S. cerevisiae deletion strains, locus YNL209W, strain ssb2, hits give low values 0.994 | S. cerevisiae deletion strains, locus YNL224C, strain SQS1, hits give low values 0.975 | S. cerevisiae deletion strains, locus YNL233W, strain BNI4, hits give low values 0.991 | S. cerevisiae deletion strains, locus YNL248C, strain rpa49, hits give low values 0.992 | S. cerevisiae deletion strains, locus YNL250W, strain rad50, hits give low values 0.973 | S. cerevisiae deletion strains, locus YNL271C, strain bni1, hits give low values 0.974 | S. cerevisiae deletion strains, locus YNL298W, strain CLA4, hits give low values 0.972 | S. cerevisiae deletion strains, locus YNL307C, strain MCK1, hits give low values 0.97 | S. cerevisiae deletion strains, locus YNL322C, strain KRE1 (second series), hits give low values 0.986 | S. cerevisiae deletion strains, locus YNL322C, strain KRE1, hits give low values 0.984 and 0.987 | S. cerevisiae deletion strains, locus YNR049C, strain mso1, hits give low values 0.984 | S. cerevisiae deletion strains, locus YNR052C, strain pop2, hits give low values 0.975 | S. cerevisiae deletion strains, locus YOL006C, strain TOP1, hits give low values 0.986 | S. cerevisiae deletion strains, locus YOL012C, strain htz1 0.878 | S. cerevisiae deletion strains, locus YOL147C, strain pex11, hits give low values 0.962 | S. cerevisiae deletion strains, locus YOR001W, strain rrp6, hits give low values 0.995 | S. cerevisiae deletion strains, locus YOR061W, strain CKA2, hits give low values 0.995 | S. cerevisiae deletion strains, locus YOR069W, strain VPS5, hits give low values 0.989 | S. cerevisiae deletion strains, locus YOR070C, strain gyp1, hits give low values 0.993 | S. cerevisiae deletion strains, locus YOR080W, strain dia2, hits give low values 0.984 | S. cerevisiae deletion strains, locus YOR083W, strain WHI5 (second series), hits give low values 0.989 | S. cerevisiae deletion strains, locus YOR083W, strain WHI5, hits give low values 1.01 | S. cerevisiae deletion strains, locus YOR106W, strain vam3, hits give low values 0.996 | S. cerevisiae deletion strains, locus YOR136W, strain idh2, hits give low values 0.954 | S. cerevisiae deletion strains, locus YOR144C, strain elg1, hits give low values 0.965 | S. cerevisiae deletion strains, locus YOR184W, strain ser1, hits give low values 0.955 | S. cerevisiae deletion strains, locus YOR265W, strain rbl2, hits give low values 0.991 | S. cerevisiae deletion strains, locus YOR270C, strain vph1, hits give low values 0.998 | S. cerevisiae deletion strains, locus YOR290C, strain snf2, hits give low values 0.923 | S. cerevisiae deletion strains, locus YOR316C, strain cot1, hits give low values 0.977 | S. cerevisiae deletion strains, locus YPL051W, strain arl3, hits give low values 0.987 | S. cerevisiae deletion strains, locus YPL055C, strain LGE1, hits give low values 0.976 | S. cerevisiae deletion strains, locus YPL078C, strain atp4, hits give low values 0.994 | S. cerevisiae deletion strains, locus YPL106C, strain sse1, hits give low values 0.976 | S. cerevisiae deletion strains, locus YPL240C, strain hsp82, hits give low values 0.983 | S. cerevisiae deletion strains, locus YPL241C, strain CIN2, hits give low values 0.954 and 1.01 | S. cerevisiae deletion strains, locus YPR119W, strain clb2, hits give low values 0.967 | S. cerevisiae deletion strains, locus YPR141C, strain kar3, hits give low values 0.977 | S. cerevisiae deletion strains, locus YPR163C, strain tif3, hits give low values 0.969 | S. cerevisiae deletion strains, locus YPR167C, strain met16, hits give low values 0.982 | S. cerevisiae deletion strains, strain wtn01, hits give low values 0.98 | S. cerevisiae strains, strain wild type, hits give low values 0.981
